# Reference: the supplement of paper PMC10338343
# ± gives the standard deviation. Over roughly 8,200 sequences, “pre-steady-state target cleavage rate” has its median near 0.024; the highest 2% begin near 1.3. Shown is part of a subset that was picked to be rich in the highest values.
# Test system: MIWI (PIWIL1) piRISC loaded with L1MC piRNA (30 nt)
# Assay: pre-steady-state target cleavage rate (min^-1); MIWI and MILI are mouse PIWI proteins and EfPiwi is from a freshwater sponge; tags in brackets are library labels; higher = faster piRNA-guided slicing of the target
# Conditions: guide: L1MC piRNA 5'p-UAACUAAAUACUAUGCAAGCUGUAGGUCCU
# Outline: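 At 33 °C in HEPES–potassium acetate buffer, a transcribed, DNA-blocked target RNA library […] was exposed for 0–8 or 0–960 min to 1 nM active affinity-purified piRISC carrying a single synthetic guide, with or without 500 nM GTSF1 partner protein. Uncleaved targets were sequenced and normalised to depth and to weakly complementary targets. With three trials pooled and k3 capped at 0.0001 min^-1, a burst-and-steady-state fit produced the pre-steady-state cleavage rate.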
# [1] = auxiliary factor: 500 nM mouse GTSF1
# [2] = auxiliary factor: none (no GTSF1)
# 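Also: 1 nM active piRISC with 0.1 nM target library at 33 °C single turnover.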
Sequence,pre-steady-state target cleavage rate [1],pre-steady-state target cleavage rate [2]
UGGUCGUACAGCUUGCAUAGUAUUUAGUUA,1.33 ± 0.056,0.073 ± 0.0095
AGGACCUACAGCUUAGCAUAGUAUUUAGUUA,1.37 ± 0.052,0.0387 ± 0.011
UCCUGCUCACAGCUUGCAUAGUAUUUAGUUA,1.37 ± 0.076,0.0748 ± 0.014
AGGACCUACAUCUUGCAUAGUAUUUAGUUA,1.39 ± 0.036,0.0767 ± 0.012
AGGUCCUACAGCUUGCUUAGUAUUUAGUUA,1.54 ± 0.069,0.0542 ± 0.011
UGGACCUACAGAUUGCAUAGUAUUUAGUUA,1.12 ± 0.11,0.042 ± 0.0077
UCCUGGUACAGCAUGCAUAGUAAUUAGUUA,0.457 ± 0.054,0.0118 ± 0.0031
AGGAGGAACAGCUUGCAUAGUAUUUAGUUA,1.41 ± 0.065,0.0955 ± 0.019
AGGACCUACAGCAUGCAUAGUAUUUAGUAA,0.986 ± 0.075,0.0556 ± 0.014
UGGACCUACAUCUUGCAUAGUAUUUAGUUA,1.38 ± 0.043,0.0737 ± 0.012
UCCACCUACAGCUUGCAUACUAUAUAGUUA,0.178 ± 0.022,0.0112 ± 0.003
AGGACGAUCAGCUUGCAUAGUAUUUAGAAA,0.384 ± 0.061,0.0104 ± 0.0037
UCCACCUACAGGUUGCAUAGUAUUUACAAA,0.336 ± 0.052,
AGGACCUACAGGUUGGAUAGUAUUUAGUUA,1.24 ± 0.079,0.0408 ± 0.0067
UCCUGGAUCAGCUAGCAUAGUAUUUUCAAA,0.0506 ± 0.015,
UGGACCUACAGCUUGCAUAGUUAUUACAAA,0.0207 ± 0.0062,
UCGACCUACACCUUGCAUAGAAUUUAGUUA,0.395 ± 0.07,0.0128 ± 0.0024
UCCUGGAACAGCUUGCUAUGUAUUUAGUUA,0.0729 ± 0.011,0.00814 ± 0.0024
UGGACCUGCAGCUUGCAUAGUAUUUAGUUA,1.57 ± 0.099,0.0683 ± 0.013
UCCUGGUACAGCUUGCAUAGUAUUCUAGUUA,0.442 ± 0.092,0.00651 ± 0.0028
UCGACCUACAGCAAGCAUAGUAUUUAGUUA,1.4 ± 0.083,0.00748 ± 0.0028
ACGUCCUACAGCUUGCAUAGUAUUUAGUUA,1.52 ± 0.055,0.0835 ± 0.013
UCCUGGAUGUGCUUGCAUAGUAUUUAUUA,0.0179 ± 0.0058,
AGGACCUACAGCAUGCAUACUAUUUAGUUA,0.39 ± 0.023,0.0205 ± 0.0035
AGGACCUACACUUGCAUAGUAUUUAGUUA,1.15 ± 0.043,0.0736 ± 0.016
UCCUGGAACAGCUUGGAUAGUAUUUAGUUA,1.18 ± 0.043,0.0808 ± 0.015
UCGACCUACAACUUGCAUAGUAUUUAGUUA,1.33 ± 0.041,0.0746 ± 0.015

Sequence,pre-steady-state target cleavage rate [1],pre-steady-state target cleavage rate [2]
UGGAGGAACAGCUUGCAUAGUAUUUAGAAA,0.364 ± 0.037,0.00934 ± 0.004
UGGACCUACUGCUUGCAUAGUAAUUAGUUA,0.866 ± 0.04,0.033 ± 0.0084
AGGACCUACAGCCUGCAUAGUAUUUAGUUA,1.51 ± 0.063,0.0892 ± 0.017
UCCUGCUACAGCAUGGAUAGUAUUUAGUUA,1.13 ± 0.15,0.015 ± 0.0025
UCCACCUAUCAGCUUGCAUAGUAUUUAGUUA,1.01 ± 0.037,0.0531 ± 0.011
UCCACGAUCAGCUUGCAUAGUAUUUAGAAA,0.444 ± 0.044,0.00814 ± 0.0028
UCCUGGUACAGCUUGCAUAGUUAUUAGUUA,0.115 ± 0.018,0.018 ± 0.0051
UCCUGGAUGUGCAUGCAUAGUAUUUAGUAA,0.0251 ± 0.0072,0.00346 ± 0.0025
UCCUGGAUGAGGUUGCAUAGUAUUUAGUUA,0.274 ± 0.022,0.00581 ± 0.0018
UCCUGGAUCAGCUUGCAUAGUAUUUUGAUA,0.17 ± 0.032,0.0123 ± 0.004
AGCACCUACAGCUUGGAUAGUAUUUAGUUA,0.99 ± 0.049,0.0433 ± 0.0065
UGGACCUACAGCUUGCAUAGUUAUUUAGUUA,0.0473 ± 0.0076,0.00533 ± 0.0021
UCCUGGAUCAGGAAGCAUAGUAUUUAGUUA,0.00993 ± 0.0028,
UCCACCAACAGCUUGCUUAGUAUUUAGUUA,1.31 ± 0.061,0.026 ± 0.0061
AGCACGUACAGCUUGCAUAGUAUUUAGUUA,1.28 ± 0.043,0.064 ± 0.011
UCCUGCUACUCGUUGCAUAGUAUUUACAAA,0.0303 ± 0.0091,
UCCUCAUACAGCUUGCAUAGUAUUUAGUUA,1.47 ± 0.054,0.0664 ± 0.01
UCCACCUACACCUUGCAUAGAAUUUAGUUA,0.337 ± 0.066,0.0107 ± 0.003
UCCUGGAUGAGCUUGCAUUGUAUUUACUUA,0.0649 ± 0.016,0.00906 ± 0.0031
AGGACCUACAGCUUGCAUAGUAUUUUGUUA,0.949 ± 0.064,0.0718 ± 0.016
UCCUGCUACAGCUUGCAUAGUCAUUUAGUUA,0.0744 ± 0.02,0.00362 ± 0.0031
UGCACCUAGAGCUUGCAUAGUAUUUAGUUA,1.2 ± 0.25,0.0155 ± 0.0045
UGGACCAACUGCUUGCAUAGUAUUUAGUUA,1.27 ± 0.055,0.0655 ± 0.011
UCGAGCUACAGCUUGCUUAGUAUUUAGUUA,1.19 ± 0.053,0.0376 ± 0.0079
UCCUGGAACAGCUUGCAUAGAUUUUAGUAA,0.0419 ± 0.015,
UGCACCUACAGCAUGCAUAGUAUUUAGUUA,0.998 ± 0.092,0.0271 ± 0.0047
UCCUGGAUGUGCUUGCAUAGUAUUUAGAUA,0.118 ± 0.023,0.0188 ± 0.0067

Sequence,pre-steady-state target cleavage rate [1],pre-steady-state target cleavage rate [2]
UGCACCUACAGCUUGCAUAGUAUUUUGUUA,0.852 ± 0.083,0.0692 ± 0.015
AGGACCAACAGCUUGCAUAGUAUUUAGUUA,1.4 ± 0.05,0.122 ± 0.021
AGGACCUACAGCUGGCAUAGUAUUUAGUUA,1.29 ± 0.057,0.0579 ± 0.011
UCCACCAACAGCUUCCAUAGUAUUUAGUUA,0.0426 ± 0.015,0.00399 ± 0.0017
AAGACCUACAGCUUGCAUAGUAUUUAGUUA,1.69 ± 0.062,0.0921 ± 0.015
UCCUGCGACAGCUUGCAUAGUAUUUAGUUA,1.19 ± 0.06,0.0863 ± 0.017
AGGACCUACAGCUUGCAUACUUUUUAGUUA,0.0575 ± 0.011,0.00783 ± 0.0023
UCGACCUACAGUUUGCAUAGUAUUUAGUUA,1.37 ± 0.054,0.0619 ± 0.0092
UCCUCGAUCAGCUUGCAUAGUAUUUAGAAA,0.422 ± 0.044,0.00569 ± 0.0022
AUGGACCUACAGCUUGCAUAGUAUUUAGUUA,1.34 ± 0.088,0.0872 ± 0.018
UCCUGCUACAGCUUGCAUUGAAUUUAGUUA,0.168 ± 0.012,0.00991 ± 0.0044
UCCACCUACAGCUUGCUUAGUUUUUAGUUA,0.175 ± 0.017,0.0103 ± 0.002
UCCUGGAACAGUUGCAUAGUAUUUAGUUA,0.337 ± 0.022,0.00545 ± 0.0021
UCGACCUACAGCUUGCAUAGUAUUAACAAA,0.401 ± 0.044,
AGGACCUACAGCAUGGAUAGUAUUUAGUUA,1.57 ± 0.086,0.0502 ± 0.0089
UGGUGGUACAGCUUGCAUAGUAUUUAGUUA,1.3 ± 0.046,0.0711 ± 0.012
UCCUGGAACAGCUUGCAAAGUAAUUAGUUA,0.545 ± 0.038,0.0139 ± 0.0055
AGGACCUACAGCUUGCAUAGUAUUUAGUA,0.795 ± 0.042,0.0502 ± 0.014
UCCUGGAUGUGCUUGCAUAGUAUUUUAGUUA,0.128 ± 0.018,0.021 ± 0.0069
UCCUGGAACAGGUUGCAUAGUAUUUACUUA,0.164 ± 0.023,0.0109 ± 0.0022
UCCUCCUACAGGAUGCAUAGUAUUUACAAA,0.253 ± 0.041,
UCGAACUACAGCUUGCAUAGUAUUUAGUUA,1.39 ± 0.049,0.0698 ± 0.011
AGGACCUAACAGCUUGCAUAGUAUUUAGUUA,1.1 ± 0.059,0.0788 ± 0.016
UCCUGGAUGUGCUUGCAUAGUAUUCUAGUUA,0.211 ± 0.037,0.0155 ± 0.0049
AGGACGUAGAGCUUGCAUAGUAUUUAGUUA,1.17 ± 0.072,0.047 ± 0.0083
